In PubChem BioAssay:
Activity calls are given as the source filed them. Unless noted, no rule for the calls is given here.

Experiments:
[1] = compound effects on lung adenocarcinoma cell viability – A549, calcein-AM fluorescence, 48 h, basal, profiling panel (AID 1162); details: higher = more signal; also: test concentration not given here
[2] = compound effects on differentiated 3T3-L1 adipocyte viability – cell-based, 3T3-L1 adipocytes, calcein-AM fluorescence, 48 h, basal, profiling panel (AID 1163); details: 3T3-L1 adipocytes viability, higher = more signal; also: test concentration not given here
[3] = compound effects on hepatocellular carcinoma cell viability – HepG2, calcein-AM fluorescence, 48 h, basal, profiling panel (AID 1164); details: higher = more signal; also: test concentration not given here
[4] = compound effects on multiple myeloma cell viability – MM1S, calcein-AM fluorescence, 48 h, basal, profiling panel (AID 1165); details: higher = more signal;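 also: viability of MM1S multiple myeloma cells under basal unstimulated conditions; test concentration not given here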
[5] = calcein-AM signal in unstimulated myeloma cells – cell-based, calcein-AM fluorescence, 48 h, PK04 Diversity Set, profiling panel (AID 1166); details: RPMI8226 myeloma viability, higher = more signal;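 also: cells grown under basal conditions without added stimulus; test concentration not given here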
[6] = JC-1 mitochondrial signal, unstimulated HepG2 cells – cell-based, JC-1 fluorescence, 24 h, 100 nL compound, profiling panel (AID 1167); details: HepG2 mitochondrial potential, higher = more signal; also: test concentration not given here
[7] = JC-1 mitochondrial signal, unstimulated adipocytes – cell-based, JC-1 fluorescence, 3T3-L1 adipocytes, 24 h, 100 nL compound, profiling panel (AID 1168); details: JC-1 mitochondrial fluorescence, higher = more signal, called active from +8 up or from −8 down; also: test concentration not given here
[8] = JC-1 mitochondrial signal, unstimulated myeloma cells – cell-based, JC-1 fluorescence, RPMI8226, 24 h, 100 nL compound, profiling panel (AID 1169); details: JC-1 mitochondrial potential fluorescence, higher = more signal; also: test concentration not given here
[9] = JC-1 mitochondrial signal, unstimulated MM1S myeloma – cell-based, JC-1 fluorescence, 24 h, 100 nL compound, profiling panel (AID 1170); details: MM1S mitochondrial potential, higher = more signal; also: test concentration not given here
[10] = resazurin metabolic signal in A549 cells – cell-based, resazurin fluorescence, 24 h, PK04 Diversity Set, profiling panel (AID 1171); details: A549 viability, higher = more signal, called active from +8 up or from −8 down; also: test concentration not given here
[11] = resazurin metabolic signal in HepG2 cells – cell-based, resazurin fluorescence, 24 h, PK04 Diversity Set, profiling panel (AID 1172); details: HepG2 viability, higher = more signal; also: test concentration not given here
[12] = budding yeast growth changes without added modifier – OD600, strain BY4716, 24 h, basal condition, primary screen (AID 1173); details: S. cerevisiae BY4716 growth, OD600, 24 h; higher = more signal, called active from +8 up or from −8 down
[13] = viability profiling in MM1S myeloma cells – cell-based, resazurin fluorescence, basal, 24 h, PK04 Diversity Set, profiling panel (AID 1174); details: higher = more signal, called active from +8 up or from −8 down; also: test concentration not given here
[14] = target: Dihydroorotate dehydrogenase (quinone), mitochondrial (Plasmodium falciparum (isolate 3D7)) (UniProt Q08210); experiment: inhibition of P. falciparum DHODH – biochemical, C-terminal His tag, absorbance 600 nm, primary screen (AID 1175); details: PfDHODH enzyme, DCIP absorbance 600 nm; higher = more signal, called active from +8 up or from −8 down;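 also: recombinant parasite enzyme with a five histidine tag at its C terminus; test concentration not given here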
Dihydroorotate dehydrogenase (quinone), mitochondrial (Plasmodium falciparum (isolate 3D7)), sequence (Q08210 whole entry, looked up): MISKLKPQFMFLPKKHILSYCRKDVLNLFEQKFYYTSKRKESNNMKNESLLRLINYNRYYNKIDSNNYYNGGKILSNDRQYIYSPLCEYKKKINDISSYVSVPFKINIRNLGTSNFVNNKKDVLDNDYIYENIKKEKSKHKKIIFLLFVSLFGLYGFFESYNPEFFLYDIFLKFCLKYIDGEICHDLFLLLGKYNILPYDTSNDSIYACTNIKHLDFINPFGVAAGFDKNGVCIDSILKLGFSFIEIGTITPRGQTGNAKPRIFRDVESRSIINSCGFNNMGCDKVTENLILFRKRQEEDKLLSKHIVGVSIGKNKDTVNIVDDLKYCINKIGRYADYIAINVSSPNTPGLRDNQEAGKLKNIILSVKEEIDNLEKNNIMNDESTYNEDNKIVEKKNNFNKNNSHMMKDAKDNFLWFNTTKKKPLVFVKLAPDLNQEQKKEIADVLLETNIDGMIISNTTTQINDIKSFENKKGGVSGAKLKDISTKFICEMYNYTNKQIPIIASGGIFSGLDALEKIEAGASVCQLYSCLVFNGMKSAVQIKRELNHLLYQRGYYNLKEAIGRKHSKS

[15] = inhibition of PAO1 biofilm formation – strain PAO1, LB-PBS medium, absorbance 600 nm, primary screen (AID 1176); also: test concentration not given here; details: P. aeruginosa PAO1 growth/biofilm, A600, 12 h; higher = more signal
[16] = growth modulation of vineyard yeast isolate – strain RM11-1a, OD600, basal, 24 h, primary screen (AID 1177);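 also: cultures grown under basal conditions with no added stressor; test concentration not given here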; details: S. cerevisiae RM11-1a growth, OD600, 24 h; higher = more signal, called active from +8 up or from −8 down
[17] = growth of efflux-deficient E. coli DRC39 – strain DRC39, OD650, 24 h, E. coli filamentation inducers, primary screen (AID 1178);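 also: growth measured as culture turbidity by optical density at 650 nm; test concentration not given here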; details: E. coli DRC39 acrAB, higher = more signal, called active from +8 up or from −8 down
[18] = growth of efflux-deficient E. coli DRC39 – strain DRC39, OD650, 48 h, E. coli filamentation inducers, primary screen (AID 1179);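 also: screen aims at cell division blockers that make cells filament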; details: E. coli DRC39 delta-acrAB growth, higher = more signal, called active from +8 up or from −8 down
[19] = viability profiling in RPMI8226 myeloma cells – cell-based, resazurin fluorescence, basal, 24 h, PK04 Diversity Set, profiling panel (AID 1180); details: higher = more signal;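 also: RPMI8826 multiple myeloma cell line at 5000 cells per well; test concentration not given here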
[20] = target: E3 ubiquitin-protein ligase XIAP (Homo sapiens) (UniProt P98170); experiment: small molecules binding XIAP protein – biophysical, small-molecule microarray, fluorescence 635 nm, primary screen (AID 1181); details: higher = more signal;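 also: score merges 667 nm emission and signal to noise over triplicate slides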
E3 ubiquitin-protein ligase XIAP (Homo sapiens), sequence (P98170 whole entry, looked up): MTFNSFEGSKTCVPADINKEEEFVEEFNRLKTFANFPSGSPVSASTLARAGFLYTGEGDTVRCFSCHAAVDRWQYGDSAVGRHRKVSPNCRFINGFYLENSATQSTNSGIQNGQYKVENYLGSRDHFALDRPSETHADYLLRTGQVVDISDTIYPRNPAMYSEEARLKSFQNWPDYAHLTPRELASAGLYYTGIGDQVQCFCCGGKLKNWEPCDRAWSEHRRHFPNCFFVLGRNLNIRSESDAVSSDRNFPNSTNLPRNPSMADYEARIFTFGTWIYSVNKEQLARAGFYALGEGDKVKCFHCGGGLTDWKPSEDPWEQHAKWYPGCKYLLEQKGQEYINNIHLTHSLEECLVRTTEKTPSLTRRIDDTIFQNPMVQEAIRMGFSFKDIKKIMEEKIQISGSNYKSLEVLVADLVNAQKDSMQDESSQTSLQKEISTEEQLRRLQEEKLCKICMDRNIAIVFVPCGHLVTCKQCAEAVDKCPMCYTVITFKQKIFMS

SMILES	z-score [1]	z-score [2]	z-score [3]	z-score [4]	z-score [5]	z-score [6]	z-score [7]	z-score [8]	z-score [9]	z-score [10]	z-score [11]	z-score [12]	z-score [13]	composite z-score [14]	z-score [15]	z-score [16]	z-score [17]	z-score [18]	z-score [19]	composite z-score [20]
CC[C@@H]1C=C(C(=O)O)[C@H](c2ccc(C(C)C)cc2)N1S(=O)(=O)c1ccc(C)cc1	-0.658	-0.178	-0.391	-0.683	-0.251	-0.961	0.495 (inactive)	-0.971	-0.574	-0.42 (inactive)	-0.892	-1.01 (inactive)	-0.725 (inactive)	-0.976 (inactive)	0.16 (inactive)	-1.27 (inactive)	-0.862 (inactive)	0.133 (inactive)	-2.23	0.198
CCCNC(=O)[C@@]1(c2ccc([N+](=O)[O-])cc2)CC(=O)N(CC23CC4CC(CC(C4)C2)C3)[C@@H]1c1ccc(CO)cc1I	-1.29	-0.738	-4.9	-3.81	-4.32	0.243	-0.0911 (inactive)	-0.872	-2.18	-3.39 (inactive)	-2.95	0.285 (inactive)	-3.47 (inactive)	0.286 (inactive)	0.32 (inactive)	1.34 (inactive)	-0.643 (inactive)	0.198 (inactive)	-4.07	-0.0749
COc1ccc([Si](C)(C)[C@H]2[C@H](CC(=O)N(CCO)Cc3ccccc3)O[C@@]3(C(=O)N(Cc4cccc(N5C(=O)c6cccc7cccc5c67)c4)c4ccccc43)[C@@H]2C)cc1	-0.191	0.996	-1.5	-0.883	-4.29	0.0381	2.83 (inactive)	-1.06	-1.08	-2.32 (inactive)	-0.101	0.476 (inactive)	-3.19 (inactive)	-2.98 (inactive)	1.98 (inactive)	0.768 (inactive)	0.67 (inactive)	0.865 (inactive)	-2.93	0.0564
COC(=O)[C@@]1(Cc2ccc(F)cc2)[C@H]2c3cc(C(=O)N(C)C)n(Cc4ccccn4)c3C[C@H]2CN1C(=O)c1ccccc1	-1.48	0.311	0.291	0.263	-0.519	-0.21	-0.858 (inactive)	-0.715	-1.01	0.45 (inactive)	1.15	0.0864 (inactive)	0.548 (inactive)	-0.171 (inactive)	-0.126 (inactive)	-0.319 (inactive)	-0.389 (inactive)	-0.42 (inactive)	0.35	0.332
COc1ccc([Si](C)(C)[C@@H]2[C@@H](CCO)O[C@]3(C(=O)N(Cc4ccc(N5C(=O)c6cccc7cccc5c67)cc4)c4ccccc43)[C@H]2C)cc1	-0.35	-0.903	-3.63	-1.6	-4.12	0.00779	1.89 (inactive)	-1.11	-1.15	-1.43 (inactive)	-0.454	0.338 (inactive)	-0.898 (inactive)	-0.774 (inactive)	1.51 (inactive)	3.87 (inactive)	1.68 (inactive)	1.19 (inactive)	-4.48	0.0623
O=C(NCC(O)CO)[C@]1(CCS(=O)(=O)c2ccccc2)N=C(c2ccc(OCCCO)cc2)O[C@@H]1c1ccccc1 (stereo not given in full)	-0.206	-0.13	-0.635	-0.37	-0.33	0.22	-1.3 (inactive)	-0.213	-0.824	0.562 (inactive)	-0.015	0.53 (inactive)	-0.57 (inactive)	-0.162 (inactive)	0.193 (inactive)	-0.702 (inactive)	-0.0686 (inactive)	-0.276 (inactive)	0.0882	-0.0203
COCCCNC(=O)[C@@]1(C)c2ccccc2C(=O)N(Cc2ccccc2)[C@H]1c1ccc(CO)cc1	0.587	0.928	-0.0853	-0.174	-2.12	0.548	-1.39 (inactive)	-0.648	-0.514	0.22 (inactive)	-0.0127	-0.552 (inactive)	0.392 (inactive)	-0.121 (inactive)	0.745 (inactive)	-0.755 (inactive)	-0.157 (inactive)	-0.275 (inactive)	-0.153	-0.0304
O=P(NCC1(CC2(c3ccccc3)CO2)CC1)(c1ccccc1)c1ccccc1 (stereo not given)	-1.08	-0.933	0.676	0.116	0.0906	-0.187	0.48 (inactive)	0.125	-0.792	0.316 (inactive)	-0.293	1.19 (inactive)	-0.242 (inactive)	-0.402 (inactive)	0.191 (inactive)	2.7 (inactive)	-0.191 (inactive)	-0.0173 (inactive)	0.0301	-0.102
COC(=O)c1c(CC[C@@H](CO)NC(=O)Nc2ncn[nH]2)oc(C(=O)Cc2ccccc2)c1C(=O)OC	-0.0782	-0.927	-0.314	0.226	0.343	-0.808	0.765 (inactive)	0.0444	-0.286	0.199 (inactive)	0.172	-0.62 (inactive)	0.059 (inactive)	0.593 (inactive)	0.55 (inactive)	-0.382 (inactive)	0.536 (inactive)	0.434 (inactive)	0.36	-0.0952
